Nrf2 activator: activators of Nrf2 (ARE) signaling. 410,000 tested, 0.31% active. Potency, µM (doses to about 46.1 µM), for the others: top-dose activation, actives largely listed as activators. AID 624171. AREc32 ARE-luciferase reporter (MCF7-derived line), luminescence, 24 h; further: % of control where 0% means no effect; nearly all actives have a fitted effect of over 65% in size
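Reporter line AREc32 (ARE-Fluc), seeded overnight in OPTI-MEM with 5% FBS; compound pin-transferred, 24 hr at 37 deg C, 5% CO2; luminescent read-out.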
Nrf2 block: blocks Nrf2 signaling; A549 ARE-Fluc reporter, luciferase luminescence, 18-24 h; 360,000 tested, 2.1% active; Potency, µM (highest dose often 46 µM), without a hit: at the highest dose activity change, negative = inhibition, usual class: inhibitors; further: on the % scale 0 is the no-effect control and ±100 the full control effect; nearly all actives have a fitted effect of over 60% in size
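A549 ARE_Fluc cells (5000/well, 5% FBS OPTI-MEM) pre-incubated 2 h, then treated with compounds 18-24 h at 37C/5% CO2 in concentration-response. CellTiter-Fluor viability read first; BugLite luciferase luminescence after 15 min at room temperature gives Nrf2 activity.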
HepG2 viability: counter-screen for TGF-b inhibitors: cytotoxicity in HepG2 cells; AID 588856; Potency, µM (doses to about 46.1 µM), inactives show at the highest dose activity change, negative = cytotoxicity, most hits filed as cytotoxic; 410,000 tested, 0.76% active; HepG2 CAGA-GFP viability, ATP luminescence, 18 h
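CellTiter-Glo luminescence gave cytotoxicity after 18 hours at 37 degrees C. The cells were HepG2 CAGA-GFP in 1% FBS DMEM, stimulated with 500 pg/mL TGF-beta after compound addition. %Activity was normalised to no-cell wells (complete cell-killing) and DMSO (no toxicity), and curves were fitted and classified.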
TGFb inhibitor: blocks TGF-b signaling; Potency, µM (highest dose often 46.1 µM), inactives show top-dose activity, negative = inhibition, actives largely listed as inhibitors; 410,000 tested, 1.2% active; HepG2 CAGA-GFP TGF-b/SMAD3 reporter, GFP fluorescence, 18 h; TGF-beta stimulated, 500 pg/mL final; further: on the % scale 0 is the no-effect control and ±100 the full control effect; nearly all actives have a fitted effect of over 65% in size
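First, reporter cells (HEPG2 CAGA-GFP) rested 2 h at 37 degrees C. Next, compounds were pinned in and TGF-beta added to 500 pg/mL final. After 18 h, GFP was imaged per cell and summed per well.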
A549 viability: kills or reduces viability of A549 cells in Nrf2 counter-screen. Potency, µM (titrated, usually from 46 µM), without a hit: at the highest dose activity change, negative = cytotoxicity, most hits filed as inhibitors. 390,000 tested, 0.16% active. A549 ARE-Fluc cells, CellTiter-Fluor viability, 18-24 h. AID 504648; further: on the % scale 0 is the no-effect control and ±100 the full control effect
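A549 ARE_Fluc cells in 5% FBS OPTI-MEM were exposed to compounds in concentration-response for 18-24 h at 37 deg C. Viability was read by CellTiter-Fluor fluorescence (Ex 405/Em 525) after 30 min, before the luciferase read.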
* marks the source's active call; other numbers are inactive results; ? = inconclusive; / = not tested or not shown; [ ] = another dose, or the depositor's remark. Sampled rows, rich in hits. Any-hit rate of the full collection: about 3.6%. The call rests on the fitted dose curve; in most records, active means well fitted curve in the direction sought with a large enough effect; inconclusive means small, poorly fitted or top-dose-only effect, or another doubt; inactive means no such curve, though single readings can be large; an effect the other way counts as inactive or inconclusive. Potency means the concentration at half of the fitted maximal effect.

SMILES | Nrf2 activator | Nrf2 block | HepG2 viability | TGFb inhibitor | A549 viability
Cc1c(C#N)c(NC(=O)CCl)n(Cc2ccc(F)cc2)c1C | ? | 18.4µM* | 11.2µM* | 17.8µM* | -25.4%
O=C(c1ccco1)N(CC1CCCO1)c1nc(-c2ccccc2)cs1 (configuration not stated) | 7.5% | ? | -25.7% | -10.6% | 8.4%
Cc1ccccc1-n1c(SC(C)C(=O)N2CCN(C)CC2)nc2ccccc2c1=O (configuration not stated) | 0.9% | 0.4% | -1.0% | 10.5% | -7.1%
COc1ccc(C(=O)Nc2ccc3c(c2)Cc2ccccc2-3)cc1 | -0.1% | -11.9% | -9.8% | -1.0% | ?
CCn1nc(C)cc1C(=O)Sc1cccc(Br)c1 | 1.6% | -25.1% | 20µM* | ? | 0.5%
Oc1ccc(N=Nc2c(O)ccc3ccccc23)cc1 | 18.6% | -23.2% | 14.1µM* | ? | ?
COc1ccccc1CN=c1c([N+](=O)[O-])nn(-c2ccc3c(c2)OCCO3)n1O | 4.0% | ? | -1.2% | 2.9% | -6.1%
COc1ccc(C(C[N+](=O)[O-])c2c(-c3ccccc3)cc3ccccn23)c(OC)c1 (configuration not stated) | 14.9% | 4.0% | 11.2µM* | 10µM* | 0.4%
Cc1ccc(/C=C(\C#N)C(=O)Nc2ccccn2)o1 | 14.1µM* | ? | 6.9% | -7.2% | -7.4%
CCCn1c(CN2CCN(c3cccc(Cl)c3)CC2)nc2c1c(=O)n(C)c(=O)n2C | -0.4% | 18.4µM* | -39.2% | -23.6% | -25.9%
Cc1onc(-c2c(Cl)cccc2Cl)c1C(=O)N/N=C(\N)COc1ccc(Cl)cc1 | -0.5% | 8.2µM* | -64.0% | 6.31µM* | -27.5%
COc1ccc(/C=C2\SC(=O)N(CCNC(=O)C3CC(=O)N(c4ccccc4)C3)C2=O)cc1 (configuration not stated) | -0.4% | / | -17.8% | 0.7% | 17.7%
COc1ccc(NC(=O)COc2ccccc2Cc2ccccc2)cc1S(N)(=O)=O | 0.1% | 13µM* | -34.2% | ? | ?
CN1C2CCC1/C(=C\c1ccccc1)C(=O)/C2=C\c1ccccc1 | ? | 25.9µM* | -24.7% | 0.3% | ?
Cc1ccc(-c2cn3c(n2)sc2cc(C(=O)NCCCN4CCCCCC4)ccc23)cc1 | 19.2% | 14.5% | 10µM* | -101.5% | -1.4%
COc1ccccc1NC(=O)CSC1=Nc2ccccc2C2=NC(CC(=O)NCc3ccccc3)C(=O)N12 (configuration not stated) | 0.6% | / | -9.7% | 21.4% | -13.8%
COc1ccc(OCCNC(=O)C2(C)CCN2Cc2ccc(SC)cc2)cc1 (configuration not stated) | 0.5% | / | -18.6% | ? | /
CC(=O)NC(CC(=O)NCCCn1ccc2ccccc21)c1ccccc1 (configuration not stated) | 0.0% | 3.2% | 3.8% | -11.1% | 7.4%
C[n+]1ccc(/C=N/Nc2nc(Cl)c(C#N)c(Cl)c2Cl)cc1 | 12.6µM* | -9.4% | -8.0% | ? | 22.5%
CC(=O)Nc1ccc(C=NNc2nnc(NN=Cc3ccc(NC(C)=O)cc3)c3ccccc23)cc1 | 3.2% | 18.4µM* | -19.4% | -11.3% | -6.2%
O=C(NCCn1cc(SCc2ccccc2Cl)c2ccccc21)c1cccs1 | -0.4% | 16.4µM* | -31.1% | ? | -2.0%
Cn1c(=O)c2c(nc(CN3CCc4ccccc4C3)n2CC(=O)c2ccccc2)n(C)c1=O | 9.6% | ? | -30.8% | 7.94µM* | 0.1%
CCCCCCCCSC1=CC(=O)C(OC)=C(OC)C1=O | ? | / | 7.08µM* | 10µM* | /
COc1ccc(C2CC(=O)c3cnc(NC(=O)c4ccccc4OC)nc3C2)c(OC)c1 (configuration not stated) | ? | 4.8% | 2.0% | ? | -8.5%
O=C(NOCc1ccccc1)c1coc(-c2ccccc2)n1 | 0.6% | -8.8% | -13.9% | -7.0% | 2.3%
SMILES | Nrf2 activator | Nrf2 block | HepG2 viability | TGFb inhibitor | A549 viability
Cc1ccc2c(CN(C)Cc3ccc(OC(F)F)cc3)cc(=O)oc2c1C | 0.6% | ? | 12.6µM* | -29.1% | -0.2%
COc1cccc(C(=O)Nc2nc(SCc3ccc(Cl)cc3)n[nH]2)c1 | 0.1% | 11.2% | 15.8µM* | 0.0% | 1.4%
C=CCN=c1scc(-c2ccc3c(c2)NC(=O)CO3)n1/N=C(\C)c1ccccn1 | 8.3% | 16.4µM* | -42.2% | 11.2µM* | ?
CC1CC(=O)c2cnc(Nc3ccccc3)nc2C1 (configuration not stated) | 4.6% | ? | 2.0% | 0.2% | 3.1%
Nc1c(N2CCOCC2)cc(Cl)c2nonc12 | 0.1% | 7.0% | 9.0% | 0.4% | -16.0%
Cc1onc(-c2ccccc2)c1C(=O)N/N=C/c1ccco1 | -0.1% | 23.1% | -68.3% | -11.4% | 1.8%
Cc1ccc(/C=C/C(=O)c2ccc(O)cc2)cc1 | ? | 1.2% | -25.1% | ? | -0.6%
CC(C)Cn1c(N)c(C(=O)COC(=O)c2ccccc2C(=O)c2ccccc2)c(=O)n(C)c1=O | -0.3% | 13µM* | -18.7% | -12.4% | -28.1%
CC(C)Nc1nc(NCCOc2ccccc2Cl)c2sc(-c3ccccc3)cc2n1 | 0.2% | / | 14.1µM* | ? | /
Cc1ccc2nsnc2c1S(=O)(=O)Nc1cccc2cccnc12 | / | 8.2µM* | / | / | ?
Cc1ccc2sc(N(CCCN(C)C)C(=O)c3ccc(S(=O)(=O)N4CCCCCC4)cc3)nc2c1C | 7.1% | 13.3% | -84.7% | ? | -12.0%
Nc1cc(Cl)ccc1N1CCCCC1 | -0.8% | 7.4% | -1.1% | -8.1% | 1.0%
Cc1csc2c(N3CCN(C(=O)Nc4ccc(Cl)c(Cl)c4)CC3)ncnc12 | 3.5% | 20.6µM* | -29.0% | ? | -15.9%
CN1CCN(C(c2ccccn2)c2cc(Cl)c3cccnc3c2O)CC1 (configuration not stated) | -0.5% | -6.9% | -12.9% | ? | 0.6%
Cc1cccc(N2CCN(C(=O)c3ccccc3SCC(=O)N3CCCC3)CC2)c1C | 3.7% | 23.1µM* | -19.0% | ? | ?
Cc1noc(C)c1S(=O)(=O)N(C)C[C@H]1Oc2c(NC(=O)Nc3ccccc3)cccc2C(=O)N([C@H](C)CO)C[C@@H]1C | 2.4% | 7.6% | 11.2% | 11.5% | -3.6%
CC[C@]12c3[nH]c4ccc(Cl)cc4c3CCN1C(=O)[C@@H](CC(=O)NCCC1=CCCCC1)C[C@@H]2C(=O)N1CCN(C(=O)c2ccco2)CC1 | -0.2% | 16.4µM* | 22.0% | ? | ?
O=C(COc1cccc(NC(=O)c2ccccc2)c1)c1ccccc1 | 0.1% | 20.6µM* | -3.9% | -7.9% | -14.7%
c1ccc(-n2ncc3c(N4CCC5(CC4)OCCO5)ncnc32)cc1 | 3.1% | ? | -0.6% | -24.4% | 5.3%
Cn1c(=O)c(C(=O)NNC(=O)c2ccc(Br)cc2)c(O)c2ccccc21 | 6.1% | ? | -44.2% | 7.08µM* | -24.1%
